From PubChem BioAssay (NCATS)
Inconclusive results are not listed. Activity calls are given as the source filed them. The call rests on the fitted dose curve; in most records, active means well fitted curve in the direction sought with a large enough effect; inconclusive means small, poorly fitted or top-dose-only effect, or another doubt; inactive means no such curve, though single readings can be large; an effect the other way counts as inactive or inconclusive.

Legend:
[1] = Quantitative High-Throughput drug screen in 47 multiple myeloma cell lines against the NCATS MIPE library collection: Delta47_JCRB cell viability assay (AID 1918925; further: nearly all actives have a fitted effect of over 45% in size)
Summary of the method: (§1)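 Luminescent ATP measurement with CellTiter-Glo gives viability, scaled between DMSO-only wells (100%) and media-only wells (0%). Cells, 500 per well, faced library compounds for 48 hours at 37C.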

[2] = Quantitative High-Throughput drug screen in 47 multiple myeloma cell lines against the NCATS MIPE library collection: AMO1_DSMZ cell viability assay (AID 1918927; further: nearly all actives have a fitted effect of over 30% in size)
Summary of the method: as §1

[3] = Quantitative High-Throughput drug screen in 47 multiple myeloma cell lines against the NCATS MIPE library collection: ARD_JJKsccE7 cell viability assay (AID 1918929)
Summary of the method: as §1

[4] = Quantitative High-Throughput drug screen in 47 multiple myeloma cell lines against the NCATS MIPE library collection: Karpas620_DSMZ cell viability assay (AID 1918959); further: nearly all actives have a fitted effect of over 30% in size
Summary of the method: (§2)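 Steps: seed 500 cells per well; pin-transfer MIPE 4.0 library; incubate 48 h at 37C, 5% CO2, humidified; add CellTiter-Glo, 5 min room temperature; read luminescence.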

[5] = Quantitative High-Throughput drug screen in 47 multiple myeloma cell lines against the NCATS MIPE library collection: JIM3_ECACC cell viability assay (AID 1918963; further: nearly all actives have a fitted effect of over 35% in size)
Summary of the method: as §2

[6] = Quantitative High-Throughput drug screen in 47 multiple myeloma cell lines against the NCATS MIPE library collection: ARP1_JJKsccF8 cell viability assay (AID 1918928; further: nearly all actives have a fitted effect of over 40% in size)
Summary of the method: (§3)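 CellTiter-Glo luminescence after 48 h exposure gives viability, scaled between DMSO-only (100%) and media-only (0%) controls. Library compounds are pinned onto 500 myeloma cells per well, incubated at 37C with 5% CO2.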

[7] = Quantitative High-Throughput drug screen in 47 multiple myeloma cell lines against the NCATS MIPE library collection: KMM1_JCRB cell viability assay (AID 1918960); further: nearly all actives have a fitted effect of over 30% in size
Summary of the method: as §3

[8] = Quantitative High-Throughput drug screen in 47 multiple myeloma cell lines against the NCATS MIPE library collection: EJM_DSMZ cell viability assay (AID 1918926; further: nearly all actives have a fitted effect of over 30% in size)
Summary of the method: as §1

[9] = Quantitative High-Throughput drug screen in 47 multiple myeloma cell lines against the NCATS MIPE library collection: KHM11_PLB cell viability assay (AID 1918962); further: nearly all actives have a fitted effect of over 35% in size
Summary of the method: as §2

[10] = Quantitative High-Throughput drug screen in 47 multiple myeloma cell lines against the NCATS MIPE library collection: Karpas417_ECACC cell viability assay (AID 1918961); conditions: Karpas417 myeloma viability, CellTiter-Glo ATP luminescence, 48 h; viability (% of DMSO): at 45.8 µM (top of the series) unless noted
Summary of the method: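 CellTiter-Glo luminescence (ATP) after 48 h compound exposure, 37C/5% CO2; 500 cells/well; MIPE 4.0 approved/investigational drugs pinned in; DMSO = 100%, media only = 0% viability.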

Measured: Potency
Potency means the concentration at half of the fitted maximal effect.

OCCC#Cc1nc(-c2ccc(F)cc2)c(-c2ccncc2)n1CCCc1ccccc1
active: [1] 13.2 µM | [2] 23.5 µM | [3] 16.6 µM | [4] 20.9 µM | [5] 23.5 µM

CCn1c(-c2nonc2N)nc2cnc(Oc3cccc(NC(=O)c4ccc(OCCN5CCOCC5)cc4)c3)cc21
active: [1] 8.33 µM | [2] 5.9 µM | [6] 18.7 µM | [3] 5.9 µM | [7] 7.43 µM | [5] 20.9 µM

Cc1cn[nH]c1
active: [1] 0.296 µM | [8] 0.105 µM | [7] 0.526 µM

Cc1csc(NC(=O)c2sc3nc4c(c(C(F)(F)F)c3c2N)CCC4)n1
not listed: [6] | [8] | [10]
inactive: all other assays above

COc1cc(Nc2ncc3c(n2)-c2ccc(Cl)cc2C(c2c(F)cccc2OC)=NC3)ccc1C(=O)O
inactive: [8]

CCN(c1ccccc1)c1cc(NC)[n+](C)c(C)n1
inactive: [1] | [4] | [7] | [5]
active: [2] 0.743 µM | [3] 13.2 µM

COCCNCCCn1c(C(=O)CF)c(-c2ccc(C)cc2)c2c(N)ncnc21
inactive: [1] | [5]
active: [8] 4.18 µM

CCOc1ccc(Cc2cc([C@@H]3O[C@H](CO)[C@@H](O)[C@H](O)[C@@H]3O)ccc2Cl)cc1
active: [2] 14.8 µM | [5] 20.9 µM
inactive: [1]

CCc1cncnc1N1CCN(Cc2nc3ccc(C(F)(F)F)cc3[nH]2)CC1
inactive: [10]
active: [1] 13.2 µM | [2] 6.62 µM | [4] 7.43 µM | [7] 2.64 µM | [5] 20.9 µM

Cn1cnc2c(F)c(Nc3ccc(Br)cc3Cl)c(C(=O)NOCCO)cc21
inactive: [1] | [6]
active: [2] 0.833 µM | [3] 0.743 µM | [4] 0.235 µM | [7] 5.26 µM | [10] 0.264 µM | [9] 0.0469 µM | [5] 1.66 µM

COc1cc2c(cc1OC)CN(CCc1ccc(NC(=O)c3cccc4c(=O)c5cccc(OC)c5[nH]c34)cc1)CC2
active: [5] 6.62 µM
inactive: [1] | [6] | [3] | [7]

CN(C)c1ccc(C2Nc3ccc4ccccc4c3C3=C2C(=O)CC(C)(C)C3)cc1Br (centres undefined)
inactive: [3]
active: [1] 2.35 µM | [7] 4.69 µM

CO[C@@H]1[C@H](N(C)C(=O)c2ccccc2)C[C@H]2O[C@]1(C)n1c3ccccc3c3c4c(c5c6ccccc6n2c5c31)C(=O)NC4
active: [1] 1.05 µM | [2] 0.833 µM | [6] 2.35 µM | [3] 1.05 µM | [4] 1.66 µM | [7] 2.35 µM | [10] 0.469 µM

CCn1c(-c2nonc2N)nc2c(C#CC(C)(C)O)ncc(OC[C@H]3CCCNC3)c21
active: [1] 0.0469 µM | [6] 0.59 µM | [3] 0.148 µM | [9] 7.43 µM | [5] 9.35 µM
